# This is part of a sample that, as a whole, favours compounds with a hit. Of some 83,000 tested, about 20% had one in any assay.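 Single-concentration screen, 48 h exposure, 96-well plates. Endpoint: percent growth. Below 10 = active.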 Unmarked numbers belong to inactive results. Activity calls are given as the source filed them.
# Experiments:
# Test in all cases: NCI-60 one-dose screen, 48 h (100 = growth as untreated, 0 = no growth, -100 = all killed)
# Conditions in all cases: 10 µM
# DU-145 prostate = system: DU-145 prostate
# K-562 leukemia = system: K-562 leukemia
# MALME-3M melanoma = system: MALME-3M melanoma
# MDA-MB-231 breast = system: MDA-MB-231 breast
# RXF 393 renal = system: RXF 393 renal
# SF-268 CNS = system: SF-268 CNS
# SF-295 CNS = system: SF-295 CNS
# SF-539 CNS = system: SF-539 CNS
# UACC-257 melanoma = system: UACC-257 melanoma
SMILES,growth (DU-145 prostate),growth (K-562 leukemia),growth (MALME-3M melanoma) [%],growth (MDA-MB-231 breast) [%],growth (RXF 393 renal),growth (SF-268 CNS) [%],growth (SF-295 CNS),growth (SF-539 CNS),growth (UACC-257 melanoma)
CCOc1ccc(I)cc1,105%,119%,108,102,107%,96.4,113%,97.8%,104%
Oc1ccccc1-c1nnco1,99.7%,75.4%,96.2,84.4,74%,65.4,112%,89.9%,97.3%
CCC(C)(O)c1ccc(C)cc1 (stereo not given),106%,116%,119,107,113%,92.9,109%,103%,105%
C1CNC(C2=NCCN2)=N1,100%,90.4%,101,107,113%,94,101%,98.5%,
CCCCCCCCO,104%,101%,106,118,106%,108,108%,97.4%,101%
CC(=O)OCC(=O)[C@@]1(O)CC[C@H]2[C@@H]3CC[C@@H]4C[C@H](O)CC[C@]4(C)[C@H]3C(=O)C[C@@]21C,120%,101%,143,103,94.8%,102,104%,100%,101%
O=C(c1ccc(Cl)cc1)c1ccccc1Cl,123%,96.8%,103,101,93.3%,111,92.3%,89%,93.6%
O=C(NN=C1CCCCC1)C(=O)NN=C1CCCCC1,121%,81.1%,127,113,107%,99.1,113%,101%,108%
COC(=O)Nc1nc2ccc(C(=O)c3ccc(F)cc3)cc2[nH]1,-31% (active),-37% (active),57.5,26.5,-41.2% (active),22.6,-3.22% (active),-21.8% (active),-2.09% (active)
O/N=C/c1ccc(O)cc1O,112%,105%,109,105,112%,105,107%,104%,87.7%
Oc1ccc(N=Nc2ccc(Br)cc2)c(O)c1,-11.8% (active),6.18% (active),36.2,41.9,-58.3% (active),30.8,15.4%,-18.6% (active),20.6%
Cc1cc(N)c(S(=O)(=O)O)c(N)c1,96.6%,125%,118,103,112%,109,96%,96.8%,104%
OCCN1CCOCC1,124%,114%,114,113,119%,117,110%,111%,99.7%
CCOC(=O)CCCS(C)(=O)=O,117%,113%,105,99,113%,108,117%,97.7%,108%
O=C(NCc1ccco1)Nc1c(Cl)cc(Cl)cc1Cl,113%,106%,97.3,101,107%,104,93.5%,94.7%,
C=CCNc1ccccc1,122%,113%,124,86.7,113%,104,138%,104%,102%
CCOC(=O)C(CCC(C)C)C(=O)OCC,107%,103%,108,109,110%,92.5,102%,107%,97.5%

SMILES,growth (DU-145 prostate),growth (K-562 leukemia),growth (MALME-3M melanoma) [%],growth (MDA-MB-231 breast) [%],growth (RXF 393 renal),growth (SF-268 CNS) [%],growth (SF-295 CNS),growth (SF-539 CNS),growth (UACC-257 melanoma)
COc1ncnc2c1cnn2C,111%,115%,126,100,114%,101,112%,96.8%,106%
CC(C)C(C#N)(C(C)C)C(C)C,111%,114%,92.9,104,115%,98.1,103%,104%,96%
Cc1cc(C(C)(C)C)cc(C)c1Br,121%,111%,135,108,113%,102,103%,94.9%,105%
CC1(C)N=C(N)N=C(N)N1c1cccc(Br)c1,53.4%,23.2%,68.9,77.6,66.8%,37.2,-8.36% (active),16.2%,56%
CCOC(=O)c1[nH]c(C)c(C(C)=O)c1C,93.7%,87.3%,95.7,96.6,97.3%,93.5,92.6%,92.6%,98.3%
Cc1ccc(Cl)cc1NC(=O)N(C)CCO,131%,98.5%,134,118,112%,126,121%,91.9%,110%
C=CCOC(=O)C(=O)OCC=C,112%,95.1%,139,108,103%,103,154%,91.8%,102%
CCCCC(CC)COC(C)=O (stereo not given),106%,95.1%,96.4,106,117%,96.6,99.3%,92.1%,104%
CC(=O)Oc1ccc(Br)cc1C(=O)O,120%,109%,98.2,118,98.8%,106,109%,93.2%,101%
CC(O)COc1ccc(-c2ccccc2)cc1 (stereo not given),108%,102%,115,96.6,106%,99.4,107%,104%,119%
Cc1cc2ccccc2c(O)c1C#N,120%,92.8%,126,98.9,118%,103,116%,110%,106%
CC(=O)c1ccc(C(C)(C)C)cc1,105%,103%,102,107,95.2%,102,97.6%,94.3%,97.2%
N#CSc1cc(S(N)(=O)=O)ccc1N,115%,113%,110,108,119%,108,120%,102%,107%
OCC1OC(OC2C(O)C(CO)OC2(CO)OC2OC(CO)C(O)C(O)C2O)C(O)C(O)C1O (stereo not given),116%,139%,138,99.6,118%,106,131%,96.9%,97.6%
Cc1ccc(C(=O)c2ccccc2)c(C)c1,104%,125%,120,97.8,116%,102,136%,98.9%,112%
CC(C)C1CCCCC1O (stereo not given),113%,164%,117,99.4,112%,99.5,111%,101%,101%
